SARS PLpro yeast – inhibitors of SARS-CoV papain-like protease in yeast. Potency, µM (top dose mostly 32.9 µM), inactives show top-dose activity, positive = growth rescue, actives largely listed as activators. S. cerevisiae expressing SARS-CoV PLpro, growth rescue. AID 485353. 0.19% of 330,000 active; calls by dose curve; also: potency is read from the fitted curve at half-maximal effect; 0% is about no effect; nearly all actives have a fitted effect of over 55% in size
CHX counter – counter-screen hit for Shiga toxin inhibitors, cycloheximide; cell reporter, cycloheximide protein synthesis inhibition counterscreen; max response, %; 12% of 300,000 active; AID 2314; in the data active = max response mostly above about 13%, no sharp cut-off; inactive = mostly below about 14%; also: read at 38.3 µM for the half of the compounds with a filed dose; 0% is about no effect
LmPK inh – inhibitors of Leishmania mexicana pyruvate kinase; Q27686; purified LmPK, Kinase-Glo ATP luminescence, 1 h; Potency, µM (top dose mostly 57.5 µM), without a hit: at the top dose activity change, negative = inhibition, most hits filed as inhibitors; 0.37% of 290,000 active; AID 1721; also: potency is read from the fitted curve at half-maximal effect; % is scaled to controls: 0 for no effect and ±100 for the full control effect
Target sequence (Q27686 whole entry, looked up): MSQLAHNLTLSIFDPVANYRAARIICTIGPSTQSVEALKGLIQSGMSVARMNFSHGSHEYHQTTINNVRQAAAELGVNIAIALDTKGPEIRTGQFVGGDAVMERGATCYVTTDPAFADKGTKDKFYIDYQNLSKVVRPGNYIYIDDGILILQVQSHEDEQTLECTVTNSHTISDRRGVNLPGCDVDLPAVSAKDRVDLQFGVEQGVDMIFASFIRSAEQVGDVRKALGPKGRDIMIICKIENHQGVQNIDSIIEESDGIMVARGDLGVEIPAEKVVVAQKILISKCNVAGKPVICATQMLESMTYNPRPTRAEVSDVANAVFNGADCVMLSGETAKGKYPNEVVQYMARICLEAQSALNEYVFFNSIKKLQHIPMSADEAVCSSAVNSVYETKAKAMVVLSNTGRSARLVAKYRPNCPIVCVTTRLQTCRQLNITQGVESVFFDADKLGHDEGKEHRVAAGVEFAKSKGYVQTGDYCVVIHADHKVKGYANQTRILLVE
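Pyruvate kinase activity monitored as ATP production (luciferase luminescence). Conditions: 0.1 nM enzyme, 0.5 mM PEP, 0.1 mM ADP, 1 h, RT; normalized against uninhibited and no-enzyme wells.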
TbPYK inhibitor – T. brucei pyruvate kinase inhibition; Q57TT1; 0.12% of 410,000 active; TbPYK enzyme, Kinase-Glo Plus ATP luminescence, 45 min; AID 624173; Potency, µM (titrated, usually from 76.8 µM), for the others: at the highest dose activity, negative = inhibition, most hits filed as inhibitors; also: potency is read from the fitted curve at half-maximal effect; % is scaled to controls: 0 for no effect and ±100 for the full control effect; nearly all actives have a fitted effect of over 50% in size
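In this concentration-response screen, enzyme-free wells defined baseline while DMSO plates tracked drift. Each reaction combined TbPYK, substrate, compound and 130 uM ADP for 45 min at room temperature. Kinase-Glo Plus luminescence gave the signal.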
Shiga inhibitor – blocks Shiga toxin action in Vero cells | Vero cells, Shiga toxin protein synthesis inhibition reporter | inhibition, % at 38.7 µM | 9.2% of 290,000 active | AID 2315; in the data active = inhibition mostly above about 28%, no sharp cut-off; inactive = mostly below about 43%; also: 0% is about no effect
NS1 function inh – blocks influenza NS1 protein function. AID 2326. 0.4% of 270,000 active. Potency, µM (doses to about 46.1 µM), for inactives: at the top dose activity, positive = more growth; calls by dose curve; also: potency is read from the fitted curve at half-maximal effect; actives are rising curves; nearly all actives have a fitted effect of over 50% in size
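Growth recovery, yeast-based: influenza A NS1 expressed in S. cerevisiae causes slow growth, and suppressors are detected by OD600. The parent strain without NS1 is used as positive control.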
An asterisk follows results filed as active. The sample as a whole holds a higher share of hits than the screen did. Unless noted, calls follow the shape of the dose curve; as a rule, active = well fitted curve in the direction sought with a large enough effect; inconclusive = small, poorly fitted or top-dose-only effect, or another doubt; inactive = no such curve, though single readings can be large; an effect the other way counts as inactive or inconclusive.

`CC[n+]1c(/C=C/c2ccc(N(C)C)cc2)ccc2ccccc21` gave SARS PLpro yeast -131%, CHX counter 24*, LmPK inh inconclusive, TbPYK inhibitor inconclusive, Shiga inhibitor active and NS1 function inh -35%.
`c1ccc(-c2n[nH]c(-c3ccccn3)n2)nc1` gave SARS PLpro yeast 2%, CHX counter 33*, LmPK inh 16µM*, TbPYK inhibitor -30%, Shiga inhibitor 62* and NS1 function inh -22%.
CC(=O)Nc1ccc(NC(=O)C(C)Oc2ccc(C)nc2[N+](=O)[O-])cc1 (configuration not stated) was read as SARS PLpro yeast 5% and TbPYK inhibitor 0%.
For CCC(/C=C1\Oc2ccc(OC)cc2N1C)=C\c1sc2ccccc2[n+]1CCCS(=O)(=O)[O-] the results were TbPYK inhibitor -28%.
Screening O=C(CSc1nc2ccccc2[nH]1)Nc1c(F)c(F)c(F)c(F)c1F returned SARS PLpro yeast -2%, CHX counter 11, LmPK inh 1%, TbPYK inhibitor -2% and Shiga inhibitor 1.
Screening c1ccc(-c2onc3c2CCCC3)cc1 returned SARS PLpro yeast -8%, CHX counter 16*, LmPK inh 3%, TbPYK inhibitor 1%, Shiga inhibitor 71* and NS1 function inh -22%.
For Cc1ccc(Nc2nc(N)c([N+](=O)[O-])c(NCCO)n2)cc1 the results were SARS PLpro yeast 0%, CHX counter 13*, LmPK inh 1%, TbPYK inhibitor -5%, Shiga inhibitor 24 and NS1 function inh -4%.
CCCCc1nc2cc(C(=O)N3CCCCC3COC)ccc2o1 (configuration not stated) was read as SARS PLpro yeast 3%, CHX counter 35*, LmPK inh 1%, TbPYK inhibitor 5%, Shiga inhibitor 87* and NS1 function inh -12%.
For CCC(=O)Nc1ccc(Cl)c(NC(=S)NC(=O)c2ccco2)c1 the results were SARS PLpro yeast -13%, CHX counter 19, LmPK inh -5%, TbPYK inhibitor -3%, Shiga inhibitor -4 and NS1 function inh 7%.
O=C1c2ccccc2C(=O)C1c1ccncc1 was read as SARS PLpro yeast -9%, CHX counter 22*, LmPK inh -18%, TbPYK inhibitor -17%, Shiga inhibitor 46 and NS1 function inh -5%.
`O=C(/C=C(\O)c1ccccc1)C(=O)NNC(=O)c1ccccc1[N+](=O)[O-]` gave SARS PLpro yeast 1%, CHX counter 17*, LmPK inh -3%, TbPYK inhibitor 5%, Shiga inhibitor 71* and NS1 function inh -3%.
Screening O=C(OCc1ccc(Cl)cc1)c1ccccc1C(=O)c1ccccc1 returned SARS PLpro yeast -2%, CHX counter 21*, LmPK inh -1%, TbPYK inhibitor 4%, Shiga inhibitor 60 and NS1 function inh -21%.
Screening Cc1nc(NC(=O)c2ccccc2)nc2cc3c(cc12)OCO3 returned SARS PLpro yeast -9%, CHX counter 46*, LmPK inh -15%, TbPYK inhibitor -6%, Shiga inhibitor 92* and NS1 function inh 5%.
`COc1ccc(-c2nc3sc(CCNC(=O)Cc4ccc(F)cc4)c(C)n3n2)cc1` gave TbPYK inhibitor 4%.

Screens (PubChem BioAssay)
